From PubChem
This is one part of a sample in which hits are shown more often than they occur.
Chlamy TAG: increases triacylglycerol in Chlamydomonas reinhardtii; calls only at 10 µM (by protocol); hit rate 0.84% among 44,000; AID 1159537; Chlamydomonas reinhardtii TAG, Nile Red fluorescence, 72 h; call rule not given here;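 further: hits raise Nile Red signal meaning more stored TAG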
* marks the source's active call; other numbers are inactive results; i = inactive; + = active, no number.

SMILES	Chlamy TAG
COc1ccc(C2C(C#N)=C(N)OC3=C2C(=O)CC(C)(C)C3)cc1Br (centres undefined)	i
COc1ccccc1NC(=O)Nc1ccccn1	i
O=C(Nc1ccc(Cc2ccncc2)cc1)c1ccc([N+](=O)[O-])cc1Cl	+
O=C(CCC1CCCC1)N1CCN(C(=O)c2cccs2)CC1	i
Cc1c(C(=O)Nc2ccc(F)c(F)c2)cccc1[N+](=O)[O-]	+
O=C1C2C3c4ccccc4C(c4ccccc43)C2C(=O)N1O (centres undefined)	i
COc1ccc(N2CCN(C(=O)c3ccc(CN4CCc5ccccc5C4)cc3)CC2)cc1	i
COCCNS(=O)(=O)c1cc(Cl)ccc1OC	+
COc1cc2c(cc1OC)CN(Cc1cccc(F)c1)CC2	i
COc1ccc(S(=O)(=O)N(CC(=O)NC(C)C)c2cc(C)cc(C)c2)cc1OC	+
CCOc1cc(CN2CCN(c3ccccc3OC)CC2)ccc1OC	i
Cc1ccc(C(=O)c2ccc(N3CCCC3)c([N+](=O)[O-])c2)cc1	i
CCC(=O)Nc1nonc1-c1nc2ccccc2n1Cc1ccc(Br)cc1	i
COc1ccccc1-c1nnc(SC)o1	i
COc1cc(CN2CCN(C3CCN(Cc4ccccc4)CC3)CC2)cc(OC)c1O	i
O=C(CSc1nc2ccccc2c(=O)n1Cc1ccccc1)c1ccccc1	i
CCN(Cc1ccccc1)Cc1cc([N+](=O)[O-])ccc1O	i
C/C(=C\C#N)CCc1ccccc1	i
Cc1cccc(C(=O)NCC(C)CN(C)C)c1 (centres undefined)	i
Cc1cc(Br)ccc1S(=O)(=O)NCc1ccc2c(c1)OCO2	i
COc1cccc(-c2nnc(SCC(=O)NC(C)c3ccccc3)n2-c2ccccc2)c1 (centres undefined)	i
O=C(O)c1ccc(Br)c(S(=O)(=O)NCc2ccccc2)c1	i
CCC(C(=O)N1CCN(Cc2ccccc2)CC1)c1ccccc1 (centres undefined)	i
O=C(Cc1ccc([N+](=O)[O-])cc1)N1c2ccccc2Sc2ccccc21	i
O=C(NC1CCCCC1)c1ccc([N+](=O)[O-])o1	i
SMILES	Chlamy TAG
CC(C)(Oc1ccc(Cl)cc1)C(=O)N1CCN(c2cccc(Cl)c2)CC1	i
COc1ccc(CNC(=O)CSc2nnc(-c3cccc(OC)c3)n2C)cc1	i
O=C(O)CC(=O)NC12CC3CC(CC(C3)C1)C2	i
Cc1ccc(NC(=O)C(=O)NCCO)cc1	i
CCOc1ccc(CN2CCN(c3ccc([N+](=O)[O-])cc3)CC2)cc1	+
O=[N+]([O-])c1ccc(CN2CCN(c3ncccn3)CC2)cc1	i
Cc1ccccc1OCC(=O)Nc1ccc(NC(=O)c2cccs2)cc1	i
CCCC(=O)Nc1cc(OC)c(Cl)cc1OC	i
COc1cc(OC)c(OC)cc1CN1CCN(c2cccc(Cl)c2)CC1	i
CCC(NC(=O)c1cccnc1)c1ccccc1 (centres undefined)	i
Cc1ccc(CN2CCCC(CO)C2)cc1 (centres undefined)	+
CCOc1cccc(OCCN2CCOCC2)c1	i
CCN(Cc1ccccc1)C(=O)C1CCN(Cc2ccccc2F)CC1	+
Fc1ccccc1CSC1=NCCN1	+
CC(=O)c1cccc(NC(=O)c2cc(Br)ccc2Cl)c1	i
CCOc1ccc(-c2cc(C(=O)NN)c3ccccc3n2)cc1	i
CSc1ccc(CN2CCOCC2)cc1	i
Cc1cc(Cl)ccc1OCC(=O)NCCc1ccccc1	i
O=C(NCCSC1CCCCC1)c1ccc(Br)cc1	i
CCc1nnc(NC(=O)c2cc(OC)c(OC)c(OC)c2)s1	i
CC(CNC(=O)c1ccc(C(C)(C)C)cc1)CN(C)C (centres undefined)	+
C=CCn1c(SCC(=O)O)nnc1-c1ccc(Cl)cc1	i
C=CCc1cc(OC)ccc1OCCOCCn1ccnc1	+
Fc1ccc(-c2nnc(-c3ccccc3Cl)o2)cc1	i
OC1CCN(CC2CC3C=CC2C3)CC1 (centres undefined)	i
SMILES	Chlamy TAG
COc1cc(C(=O)N2CCN(Cc3ccc(OC)c(OC)c3OC)CC2)cc(OC)c1OC	i
Cc1ccc(CNc2ccc3[nH]ncc3c2)cc1	i
COc1ccc(CNC2CCCC(C)C2)cc1 (centres undefined)	+
CCSc1nc2ccc(NC(=O)c3ccccc3Cl)cc2s1	i
CN(CCc1ccccn1)Cc1ccc([N+](=O)[O-])cc1	i
Cc1c(NC(=O)c2c(F)c(F)c(F)c(F)c2F)c(=O)n(-c2ccccc2)n1C	+
O=C(Nc1ccccc1C(=O)NCc1ccccc1)c1ccccc1F	i
C1=CC2CC1CC2CN1CCN(Cc2ccco2)CC1 (centres undefined)	+
CC(=O)C1=C(O)C(=O)NC1c1ccc(Cl)cc1 (centres undefined)	i
CCc1cccc(C)c1NC(=O)c1ccccc1F	i
Cn1c(=O)c2c(ncn2CC(=O)Nc2ccc(S(=O)(=O)N3CCCC3)cc2)n(C)c1=O	i
CCOc1ccc(C(=O)NCCC(=O)O)cc1	i
Cc1cc(NCc2ccccc2)nc(-c2ccccc2O)n1	i
O=[N+]([O-])c1ccc(C(O)CN2CCN(Cc3ccccc3)CC2)cc1 (centres undefined)	+
C=CCNC(=O)C(=O)Nc1ccc(OC)c(OC)c1	i
O=[N+]([O-])c1ccc(CNC2CCCCCC2)cc1	+
COc1ccc(-c2cc(-c3ccc(F)cc3)nc(N3CCOCC3)n2)cc1	i
Cc1ccc(NC(=O)c2cc(N3C(=O)CCC3=O)ccc2N2CCOCC2)cc1Cl	i
O=[N+]([O-])c1ccccc1S(=O)(=O)n1cccn1	i
CCC(CC)C(=O)Nc1cc([N+](=O)[O-])ccc1C	i
Clc1cc(Br)ccc1OCCOCCN1CCOCC1	+
CC(=O)Nc1ccc(OCC(=O)Nc2cc(Cl)cc(Cl)c2)cc1	+
CCOc1ccc(N2C(=O)NC(=O)C(=S(C)C)C2=O)cc1	i
COc1cc(NC(=O)c2ccccc2C)c(OC)cc1NC(C)=O	i
C1=CCC(CN2CCN(Cc3ccco3)CC2)CC1 (centres undefined)	i
SMILES	Chlamy TAG
Cc1cc(Br)ccc1OCCCCN1CCCC1	+
COc1ccc(C(=O)c2ccc(N3CCOCC3)c([N+](=O)[O-])c2)cc1	i
O=S(=O)(c1ccc(F)cc1)N1CCN(C2CCCC2)CC1	i
CN(C)CCCOc1ccc(Cl)cc1Br	i
Fc1cccc(F)c1CN1CCN(C/C=C/c2ccccc2)CC1	i
O=C1CC(N2CCN(C/C=C/c3ccccc3)CC2)C(=O)N1c1ccc(Br)cc1 (centres undefined)	i
COc1ccc(OC)c(CN2CCN(Cc3ccc([N+](=O)[O-])cc3)CC2)c1	+
O=C1CC(NCc2ccncc2)C(=O)N1c1cccc(Cl)c1 (centres undefined)	i
CCOc1ccc(N(C(C)C(=O)NCc2ccccc2OC)S(C)(=O)=O)cc1 (centres undefined)	i
O=c1[nH]c(NCCCO)nc2sc3c(c12)CCCC3	i
Cc1cc(Cl)ccc1OCC(=O)Nc1ccc(S(=O)(=O)Nc2onc(C)c2C)cc1	i
CS(=O)(=O)N(Cc1ccccc1Cl)c1ccc(C(=O)Nc2cccnc2)cc1	i
O=C(Nc1ccccc1I)C12CC3CC(CC(C3)C1)C2	i
CCN1CCN(CC(O)COCCC23CC4CC(CC(C4)C2)C3)CC1 (centres undefined)	+
CC(=O)Nc1ccc(N2C(=O)CC(NCCc3cccc(F)c3)C2=O)cc1 (centres undefined)	i
O=C(Nc1cccc(F)c1)c1ccc(I)cc1	i
